The results in this text go back to PubChem BioAssay (NCATS).

Each structure is given as a SMILES string. “And” between values parts separate entries of the source, which are not always exact repeats. Identical values can stand only once. Unmarked numbers belong to inactive results. Inconclusive results are not listed. The source made the active and inactive calls. Unless noted, calls come from the whole dose curve; as a rule, active = well fitted inhibition curve with a large enough effect; inconclusive = small, poorly fitted or top-dose-only effect; inactive = flat fitted curve, though single readings scatter.

The nature of assay [1]: Drug repurposing screens with cells derived from glioblastoma tumor samples (AID 1345199). For activity, negative = cell killing: % is set by controls: 0 for no effect and ±100 for the full control effect. Note: nearly all actives have a fitted effect of over 40% in size. Note: potency is the fitted concentration of half-maximal effect. The note with it: GBM patient neurospheres viability, ATP luminescence, 48 h. In short, it runs like this:
(§1)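 Four patient lines of CD133+ GBM neurospheres were screened at several concentrations; hits were retested in those lines plus three slower-growing GBM lines, using 48-hour treatment and ATP-based viability.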

For another assay, the system named is astro (control astrocytes). Described as above. The note with it: viability, ATP luminescence, 48 h; series mostly up to 45.9 µM. In outline: as §1
The target of assay [2] is Nuclear receptor subfamily 1 group I member 2 (Rattus norvegicus) (UniProt Q9R1A7). In words: qHTS assay for small molecule activators of the rat pregnane X receptor (rPXR) signaling pathway (AID 651751; call rule not given here; note: 0% is about no effect). The note with it: rPXR reporter cells, luciferase (One-Glo), 24 h.
Sequence of Nuclear receptor subfamily 1 group I member 2 (Rattus norvegicus) (Q9R1A7 whole entry, looked up): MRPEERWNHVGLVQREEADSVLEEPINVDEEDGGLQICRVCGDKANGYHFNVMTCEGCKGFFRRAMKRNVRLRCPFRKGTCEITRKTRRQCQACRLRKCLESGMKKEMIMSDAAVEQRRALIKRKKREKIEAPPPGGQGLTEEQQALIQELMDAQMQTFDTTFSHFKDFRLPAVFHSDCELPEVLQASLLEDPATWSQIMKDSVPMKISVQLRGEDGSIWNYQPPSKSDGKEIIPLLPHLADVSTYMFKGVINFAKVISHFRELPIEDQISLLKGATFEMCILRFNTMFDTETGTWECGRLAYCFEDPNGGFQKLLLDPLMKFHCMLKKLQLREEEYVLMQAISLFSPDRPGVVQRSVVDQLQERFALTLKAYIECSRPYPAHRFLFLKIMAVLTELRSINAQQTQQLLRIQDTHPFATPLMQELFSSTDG
Assay [3] in a line: qHTS assay for small molecule activators of the human pregnane X receptor (PXR) signaling pathway (AID 720659; call rule not given here; note: 0% is about no effect). The following applies: DPX-2 HepG2 CYP3A4-luciferase, 24 h; series mostly up to 92.3 µM.
Where [4] appears, read: at 45.9 µM (top of the series), tumour line B.
[5] abbreviates: at 45.9 µM (top of the series), tumour line D.
[6] abbreviates: at 46.1 µM (top of the series), tumour line C.
The mark [7] stands for this setting: at 20 µM (top of the series), tumour line C.
Where [8] appears, read: at 21.2 µM (top of the series), tumour line B.
Setting [9] is: at 21.2 µM (top of the series), tumour line D.
[10] abbreviates: at 46 µM (top of the series), tumour line A.

As for `NC(Cc1ccccc1)C(=O)O` (centres undefined), the figures for the activity, negative = cell killing in assay [1] (setting [4]), in assay [1] (setting [5]) and in assay [1] (setting [6]) were -8.84%, 10.2% and -12.6%, respectively. For the same compound, in the assay on astro, the Potency entry was “inactive”.

Turning to `NC(=O)OCC(O)COc1ccc(Cl)cc1` (centres undefined), the results for the activity, negative = cell killing in assay [1] (setting [7]), in assay [1] (setting [8]) and in assay [1] (setting [9]) were 0.2%, -15.4% and -22.6%, respectively. In addition, the Potency entry in the assay on astro is “inactive”.

Consider `Cc1cc(C)c(NC(=O)C[C@H](CC(=O)O)c2cccc3ccccc23)c(C(=O)N2CCC3(CCCC3)CC2)c1`, for which the activity, negative = cell killing in assay [1] (setting [4]) is -14%; in assay [1] (setting [5]), 2.34%; in assay [1] (setting [6]), -29.7%. The Potency result in the assay with astro is “inactive”.

As for `FC(F)(F)C(F)(F)C(F)(F)C(F)(F)C(F)(F)C(F)(F)F`, the activity, negative = cell killing in assay [1] (setting [4]) was -7.96%; in assay [1] (setting [5]), -23%; in assay [1] (setting [6]) it was -26.4%. In addition, in the assay on astro, the Potency result is “inactive”.

In the case of `NCCO/C=C/[C@H](N)C(=O)O`, the results for the activity, negative = cell killing in assay [1] (setting [4]), in assay [1] (setting [5]) and in assay [1] (setting [6]) were -6.64%, 5.28% and 26.3%, respectively. Besides, the Potency entry in the assay on astro was “inactive”. For the same compound, the max response in assay [2] was -1.31%.

On to `C=CCN1CCCC1CNC(=O)c1cc(S(N)(=O)=O)cc(OC)c1OC` (centres undefined), for which the activity, negative = cell killing was -7.52% in assay [1] (setting [4]) and -19.4% in assay [1] (setting [5]). Also, the Potency in assay [1] (tumour line A) is 35.5 µM (active). Besides, in the assay with astro, the Potency result is “inactive”.

`OCCN1CCN(CC/C=C2/c3ccccc3Sc3ccc(Cl)cc32)CC1`: the activity, negative = cell killing was -19.4% in assay [1] (setting [8]) and -24.9% in assay [1] (setting [9]). Besides, the Potency entry in the assay on astro is “inactive”.

With `COc1ccccc1N1CCN(CCCC(=O)c2ccc(F)cc2)CC1`, the activity, negative = cell killing in assay [1] (setting [4]) is -16%. Further, in assay [1] (tumour line A), the Potency was 10 µM (active). Besides, the Potency entry with astro was “inactive”.

In the case of `CO[C@H]1C[C@H](O[C@@H]2/C(C)=C/C[C@@H]3C[C@@H](C[C@]4(CC[C@H](C)[C@@H](C5CCCCC5)O4)O3)OC(=O)[C@@H]3C=C(C)/C(=N/O)[C@H]4OC/C(=C\C=C\[C@@H]2C)[C@]43O)O[C@@H](C)[C@@H]1O`, the activity, negative = cell killing in assay [1] (setting [6]) is -8.72%. Also, the Potency was 10 µM (active) in assay [1] (tumour line A) and 20 µM (active) in assay [1] (tumour line D). The Potency entry with astro was “inactive”.

Take `OCCOCCOCCO`: the results for the activity, negative = cell killing in assay [1] (setting [4]), in assay [1] (setting [5]) and in assay [1] (setting [6]) were -6.55%, -3.68% and 4.43%, respectively. Further, the Potency entry in the assay on astro is “inactive”. The max response in assay [2] was 0.109% and -2.24%.

For `C=C1CC[C@H](O)CC1=C/C=C1\CCC[C@]2(C)[C@@H]([C@H](C)CC[C@@H](O)C(C)(C)O)CC[C@@H]12`, the activity, negative = cell killing in assay [1] (setting [4]) was -20.7%. In assay [1] (tumour line A), the Potency was 8.91 µM (active). Besides, the Potency result in the assay with astro was “inactive”.

Take `Nc1ncnc2c1ncn2CCOCP(=O)(O)O`: the activity, negative = cell killing in assay [1] (setting [4]) is 2.17%; in assay [1] (setting [5]) it was -1.17%; in assay [1] (setting [6]) it was -21.5%. The Potency result in the assay with astro is “inactive”.

In the case of `[O-][N+](=Nc1ccccc1)c1ccccc1`, the activity, negative = cell killing in assay [1] (setting [4]) is -12.7%; in assay [1] (setting [5]), -9.27%; in assay [1] (setting [6]), -6.88%. The Potency entry with astro is “inactive”. The compound was classed as inactive in assay [3].

Consider `C=CC[N@@+]12CC[C@@]34c5ccccc5N5/C=C6/[C@H]7C[C@H]8[C@@]9(CC[N@@+]8(CC=C)C/C7=C/CO)c7ccccc7N(/C=C(/[C@@H](C[C@@H]31)/C(=C\CO)C2)[C@H]54)[C@@H]69`, for which the values for the activity, negative = cell killing in assay [1] (setting [7]), in assay [1] (setting [8]) and in assay [1] (setting [9]) were -3.52%, -8.94% and 3.96%, respectively. Also, the Potency entry with astro is “inactive”.

Consider `FC(F)(F)COCC(F)(F)F`, for which the results for the activity, negative = cell killing in assay [1] (setting [4]), in assay [1] (setting [5]) and in assay [1] (setting [6]) were -8.9%, -17.5% and -24.2%, respectively. Further, the Potency result in the assay with astro was “inactive”.

Turning to `C=CC(C)(O)CC/C=C(\C)CCC=C(C)C` (centres undefined), the activity, negative = cell killing in assay [1] (setting [4]) is -7.36%; in assay [1] (setting [5]), -9.56%; in assay [1] (setting [10]) it was -15.8%. In the assay with astro, the Potency entry was “inactive”. For the same compound, in assay [2], the max response was 14.8%.

For the compound `OC[C@H]1O[C@@](CO)(O[C@H]2O[C@H](CO)[C@@H](O)[C@H](O)[C@H]2O)[C@@H](O)[C@@H]1O`, the figures for the activity, negative = cell killing in assay [1] (setting [4]), in assay [1] (setting [5]) and in assay [1] (setting [6]) were -5.09%, -14.4% and -22.3%, respectively. In the assay with astro, the Potency entry was “inactive”. Also, the max response in assay [2] is 1.07%. For the same compound, the result in assay [3] was inactive.

Turning to `CCOC(=O)c1c[nH]c2cc(OCC(C)C)c(OCC(C)C)cc2c1=O`, the activity, negative = cell killing in assay [1] (setting [4]) is -9.16%; in assay [1] (setting [5]), -17.4%; in assay [1] (setting [10]) it was -29.7%. The Potency result in the assay with astro is “inactive”.

For `CCc1ccc(S(=O)(=O)O)cc1`, the activity, negative = cell killing in assay [1] (setting [4]) is 3.64%; in assay [1] (setting [5]), -9.65%; in assay [1] (setting [6]), -22.1%. In addition, the Potency result in the assay with astro was “inactive”.

Regarding `CC/C=C\C/C=C\C/C=C\C/C=C\C/C=C\C/C=C\CCC(=O)O`, the activity, negative = cell killing in assay [1] (setting [4]) was -3.27%; in assay [1] (setting [5]) it was -12.5%; in assay [1] (setting [6]), -20.7%. The Potency result in the assay on astro was “inactive”.

As to `CC1=CC(=O)NS(=O)(=O)O1`, the activity, negative = cell killing in assay [1] (setting [4]) was -5.56%; in assay [1] (setting [5]) it was 0.134%; in assay [1] (setting [6]), -19.5%. Besides, the Potency entry in the assay on astro is “inactive”. The max response in assay [2] is 4.96% and 0.0631%. For the same compound, the outcome in assay [3] was inactive.
